# High-throughput results (PubChem BioAssay)
# An excerpt weighted towards active compounds, which were near 10% of everything screened.
# G9a inh – G9a (human) methyltransferase inhibition. G9a H3K9 monomethylation, AlphaScreen, 2 h. Potency, µM (series often up to 102 µM), for the others: at the highest dose activity, negative = inhibition, actives largely listed as inhibitors. 350,000 compounds, 8.8% hits. AID 504332; also: % is scaled to controls: 0 for no effect and ±100 for the full control effect; nearly all actives have a fitted effect of over 75% in size
#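 Chemiluminescent proximity detection of H3K9 monomethylation, read after 10 min bead incubation in the dark. Reaction: 20 nM G9a, 500 nM biotin-H3K9 peptide, 20 uM SAM cofactor, 2 h, room temperature, following 15 min enzyme-compound preincubation.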
# HP1b binding inh – blocks HP1-beta chromodomain binding to methylated histone tails; 390,000 compounds, 0.56% hits; P83916; AID 540317; Potency, µM (titrated, usually from 114 µM), for the others: at the top dose activity change, negative = inhibition, most hits filed as inhibitors; AlphaScreen HP1-beta / biotin-H3K9me3 peptide binding; also: nearly all actives have a fitted effect of over 70% in size
#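 HP1-beta protein (50 nM final) preincubated 30 min at room temperature with biotinylated H3(1-18)K9me3 peptide (50 nM) in PBS pH 7.4, 0.01% Tween-20, then compound added for 30 min. AlphaScreen streptavidin donor/nickel chelate acceptor beads (10 ug/mL final), 30 min dark, luminescence read.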
# JMJD2A Tudor inh – inhibitors of human JMJD2A Tudor domain. O75164. AlphaScreen JMJD2A-Tudor / H3K4me3 peptide binding. Potency, µM (doses to about 114 µM), inactives show top-dose activity change, negative = inhibition, usual class: inhibitors. 390,000 compounds, 4.4% hits; also: % is scaled to controls: 0 for no effect and ±100 for the full control effect; nearly all actives have a fitted effect of over 50% in size
# Target sequence (O75164 whole entry, looked up, the tested form may be a part): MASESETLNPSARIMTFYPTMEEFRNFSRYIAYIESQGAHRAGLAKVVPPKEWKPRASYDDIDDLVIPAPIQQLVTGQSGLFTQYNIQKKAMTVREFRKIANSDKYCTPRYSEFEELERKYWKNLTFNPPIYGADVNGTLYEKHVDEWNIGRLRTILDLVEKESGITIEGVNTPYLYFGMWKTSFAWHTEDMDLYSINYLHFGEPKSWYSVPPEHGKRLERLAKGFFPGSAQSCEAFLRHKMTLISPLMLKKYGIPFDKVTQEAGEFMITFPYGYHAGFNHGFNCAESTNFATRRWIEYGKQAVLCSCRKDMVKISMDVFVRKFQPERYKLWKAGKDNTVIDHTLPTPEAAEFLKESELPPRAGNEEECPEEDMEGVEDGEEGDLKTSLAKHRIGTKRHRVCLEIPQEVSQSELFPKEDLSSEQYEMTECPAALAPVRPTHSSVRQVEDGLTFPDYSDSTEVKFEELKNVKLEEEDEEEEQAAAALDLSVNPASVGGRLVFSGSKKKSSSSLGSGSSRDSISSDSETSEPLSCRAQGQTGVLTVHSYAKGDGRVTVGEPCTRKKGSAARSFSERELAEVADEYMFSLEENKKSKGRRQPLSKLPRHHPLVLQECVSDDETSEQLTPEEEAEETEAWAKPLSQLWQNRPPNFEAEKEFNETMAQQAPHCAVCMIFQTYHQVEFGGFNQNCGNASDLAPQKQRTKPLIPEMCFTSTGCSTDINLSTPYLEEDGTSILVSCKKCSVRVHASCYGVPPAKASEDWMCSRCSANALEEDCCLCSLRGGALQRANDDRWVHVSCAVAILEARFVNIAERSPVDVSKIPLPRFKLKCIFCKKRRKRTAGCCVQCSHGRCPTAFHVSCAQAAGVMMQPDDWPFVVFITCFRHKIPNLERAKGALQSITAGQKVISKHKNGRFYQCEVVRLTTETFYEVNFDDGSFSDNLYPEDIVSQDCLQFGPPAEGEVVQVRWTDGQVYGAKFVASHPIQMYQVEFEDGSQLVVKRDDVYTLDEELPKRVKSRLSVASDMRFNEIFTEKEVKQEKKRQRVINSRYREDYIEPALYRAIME
# GLS inh – inhibitors of human glutaminase (GLS) | Potency, µM (top dose mostly 45.5 µM), for the others: at the highest dose activity change, negative = inhibition, actives largely listed as inhibitors | O94925 | GLS enzymatic activity, qHTS titration | 410,000 compounds, 0.21% hits; also: % is scaled to controls: 0 for no effect and ±100 for the full control effect
#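 Compounds were pin-transferred onto hKGA, after which L-glutamine (1 mM solution) and a detection mix of glutamate oxidase, HRP and Amplex Red were added. Initial and 30 min RT fluorescence reads were collected.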
# BAZ2B block – inhibitors of human BAZ2B bromodomain. Q9UIF8. AlphaScreen BAZ2B-H3K14Ac peptide displacement. Potency, µM (top dose mostly 114 µM), for the others: top-dose activity change, negative = inhibition, actives largely listed as inhibitors. 360,000 compounds, 4.4% hits; also: % is scaled to controls: 0 for no effect and ±100 for the full control effect; nearly all actives have a fitted effect of over 60% in size
#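 AlphaScreen displacement: compounds (up to 110uM) incubated 30 min at room temperature with a preformed 50 nM BAZ2B/50 nM biotinylated H3K14Ac peptide complex in PBS pH 7.4 with Tween-20. Donor and acceptor beads at 10 ug/mL final added, 20 min light-protected before reading.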
# Starred values were filed as active, the others as inactive; ? = inconclusive; . = not tested or not shown; [ ] = dose if it differs, or a comment. Calls follow the shape of the dose curve; as a rule, active = well fitted curve in the direction sought with a large enough effect; inconclusive = small, poorly fitted or top-dose-only effect, or another doubt; inactive = no such curve, though single readings can be large; an effect the other way counts as inactive or inconclusive. Potency is read from the fitted curve at half-maximal effect.
SMILES,G9a inh,HP1b binding inh,JMJD2A Tudor inh,GLS inh,BAZ2B block
Nc1nnnn1CC(=O)N/N=C/c1cccs1,-6%,37%,-22%,1%,-10%
C=CCc1ccccc1OCCCCN1CCCC1,?,?,10µM*,6%,50µM*
C=CCOc1ccc(CNc2ccc(NC(=O)CC(C)C)cc2)cc1OC,71µM*,-1%,?,16%,50µM*
CCOC(=O)CNC(=O)CSc1nc(C(C)C)nc2c1cnn2-c1ccccc1,.,.,.,2%,.
CC(C)(C)c1ccc(-c2nc(C#N)c(NCCCn3ccnc3)o2)cc1,.,?,?,3%,35µM*
CCOc1ccc(NC(=S)N(CCc2c(C)[nH]c3ccc(C)cc23)Cc2ccncc2)cc1,40µM*,-20%,25µM*,11%,35µM*
CCCNC(=O)c1onc(CSc2ccc(Cl)cc2)c1C(=O)NC(C)C,-6%[2.33 µM],30%,-11%,-1%,18%
Cc1cccc(-n2nnnc2SCC(=O)NC2CCCC2)c1,.,1%,-2%,4%,.
O=C(O)C1CCN(C(=O)c2cccc3ccccc23)CC1,10%,14%,3%,3%,-2%
c1ccc(Nc2nc(-c3cccnc3)cs2)nc1,-27%[0.0925 µM],13%,-14%,37%,-3%
COc1ccc(NC(=O)CSc2nc(O)cc(=O)[nH]2)c(OC)c1,31%[12.7 µM],17%,-14%[11.4 µM],9%,-29%
CCCCOC(=O)Nc1ccc(N2CCOCC2)cc1,7.1µM*,8%,-22%,34%,-8%
CC1C(=O)N(Cc2cn(Cc3ccco3)nn2)CCS(=O)(=O)N1Cc1ccc(-c2ccc(Cl)cc2)cc1 (stereo not given),.,.,.,-4%,.
COc1ccc(OC)c(C2CC(=O)Nc3c2c(=O)n(C)c2ncnn32)c1 (stereo not given),-28%[59 µM],-11%,-15%,0%,?
C#CCOc1ccc(/C=C2/C(=O)ON=C2C)cc1Br,35µM*,8%,-9%,4%,-5%
O=C(CSc1nc2ccccc2s1)Nc1ccc2c(c1)oc1ccccc12,-4%[59 µM],25%,-10%,2%,19%
COc1ccc(CCNC(=O)CCSCc2ccccc2Cl)cc1OC,7%[59 µM],16%,-8%,0%,4%
CCCCn1nnnc1C(c1cc2ccccc2o1)N(CCN(C)C)Cc1ccccc1 (stereo not given),.,.,.,7%,.
NC(=O)CC(NC(=O)Cc1ccc(Cl)cc1)c1ccc(NC2CCN(Cc3ccccc3)CC2)c([N+](=O)[O-])c1 (stereo not given),?,13%,-29%,-4%,?
Cc1cc(C)n2c(=S)[nH]nc2n1,1.1µM*,8.9µM*,?,?,40µM*
Cc1cccc(N2CCN(C(=O)c3ccc(NC4=NC5CS(=O)(=O)CC5S4)cc3)CC2C)c1 (stereo not given),-22%,-12%,?,28%,?
CC(=O)Oc1cc(C(=O)OCC(=O)NC23CC4CC(CC(C4)C2)C3)cc(OC(C)=O)c1OC(C)=O,.,?,3.5µM*,-8%,.
Cc1ccc(/C=C2/SC(=S)N(c3ccc(S(=O)(=O)Nc4nccs4)cc3)C2=O)cc1,.,?,?,10%,?
CS(=O)(=O)c1ccccc1-c1nnc(NC(=O)Cc2ccccc2)o1,?,8%,79µM*,6%,25µM*
COC(=O)c1sc2c(c1C)c(=O)n(-c1ccccc1)c(=O)n2CC(=O)Nc1cccc(C)c1,5%[59 µM],3%,-14%,0%,-3%
CC(Sc1cnc2ccccc2n1)C(=O)O (stereo not given),?,36%,2%,0%,0%
CCN1CCN(c2ncc3c(n2)CCN(Cc2cc(F)cc(F)c2)C3)CC1,?,-5%,79µM*,8%,50µM*
CCc1ccc2c(CC(=O)NNC(=O)c3ccncc3)coc2c1,0%[12.7 µM],55%,7%,16%,2%
CCN1/C(=C/C=C/C=C/C=C/c2sc3ccccc3[n+]2CC)Sc2ccccc21,22µM*,?,20µM*,?,40µM*
O=C(Nc1ccc(Cl)c(NC(=O)c2cccs2)c1)c1ccco1,56µM*,31%,-4%,-1%,-21%
